Measurements: ChEMBL document CHEMBL3988442, “University of Dundee, Small-Polar-MMV Screening Library” (2021)
For part of these data: Entries with a potency or affinity are not part of this list.

Experiments:
Set-up in all cases: scale not given: direction of the effect not stated beside the values
[1] = molecular target: Protein translocase subunit SecA (Escherichia coli (strain K12)) (UniProt P10408); experiment: Assay to Identify E. coli SecA ATPase Inhibitors; format: functional; details: 30 µM
Protein translocase subunit SecA (Escherichia coli (strain K12)), sequence (P10408 whole entry): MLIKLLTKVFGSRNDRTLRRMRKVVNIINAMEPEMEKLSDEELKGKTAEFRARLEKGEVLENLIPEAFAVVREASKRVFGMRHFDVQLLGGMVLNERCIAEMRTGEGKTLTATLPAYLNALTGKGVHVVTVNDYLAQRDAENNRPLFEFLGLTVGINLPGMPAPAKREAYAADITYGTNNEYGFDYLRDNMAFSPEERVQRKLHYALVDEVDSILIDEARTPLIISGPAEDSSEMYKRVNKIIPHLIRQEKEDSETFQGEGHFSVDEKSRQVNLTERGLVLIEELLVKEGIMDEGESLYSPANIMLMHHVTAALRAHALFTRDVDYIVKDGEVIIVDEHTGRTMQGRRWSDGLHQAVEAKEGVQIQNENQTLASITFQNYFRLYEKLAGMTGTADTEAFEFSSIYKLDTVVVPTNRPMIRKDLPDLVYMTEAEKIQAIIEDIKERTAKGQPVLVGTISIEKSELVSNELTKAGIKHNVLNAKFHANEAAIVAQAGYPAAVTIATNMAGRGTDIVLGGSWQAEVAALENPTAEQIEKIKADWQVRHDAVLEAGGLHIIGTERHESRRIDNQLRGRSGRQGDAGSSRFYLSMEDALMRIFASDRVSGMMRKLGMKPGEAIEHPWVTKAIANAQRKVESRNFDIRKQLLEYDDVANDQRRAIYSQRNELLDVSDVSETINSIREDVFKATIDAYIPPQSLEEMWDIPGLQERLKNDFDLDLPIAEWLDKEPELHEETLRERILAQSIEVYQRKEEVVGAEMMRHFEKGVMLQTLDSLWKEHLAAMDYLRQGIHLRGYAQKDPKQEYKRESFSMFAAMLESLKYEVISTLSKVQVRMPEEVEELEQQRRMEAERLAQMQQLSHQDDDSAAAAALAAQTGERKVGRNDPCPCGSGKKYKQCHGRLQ

[2] = molecular target: T1, Ubiquitin-activating enzyme e1, putative (Leishmania donovani (strain BPK282A1)) (UniProt E9BSI1); experiment: Leishmania donovani Ubiquitin Activating Enzyme (LdE1); format: functional; details: 30 µM
T1 sequence (whole entry): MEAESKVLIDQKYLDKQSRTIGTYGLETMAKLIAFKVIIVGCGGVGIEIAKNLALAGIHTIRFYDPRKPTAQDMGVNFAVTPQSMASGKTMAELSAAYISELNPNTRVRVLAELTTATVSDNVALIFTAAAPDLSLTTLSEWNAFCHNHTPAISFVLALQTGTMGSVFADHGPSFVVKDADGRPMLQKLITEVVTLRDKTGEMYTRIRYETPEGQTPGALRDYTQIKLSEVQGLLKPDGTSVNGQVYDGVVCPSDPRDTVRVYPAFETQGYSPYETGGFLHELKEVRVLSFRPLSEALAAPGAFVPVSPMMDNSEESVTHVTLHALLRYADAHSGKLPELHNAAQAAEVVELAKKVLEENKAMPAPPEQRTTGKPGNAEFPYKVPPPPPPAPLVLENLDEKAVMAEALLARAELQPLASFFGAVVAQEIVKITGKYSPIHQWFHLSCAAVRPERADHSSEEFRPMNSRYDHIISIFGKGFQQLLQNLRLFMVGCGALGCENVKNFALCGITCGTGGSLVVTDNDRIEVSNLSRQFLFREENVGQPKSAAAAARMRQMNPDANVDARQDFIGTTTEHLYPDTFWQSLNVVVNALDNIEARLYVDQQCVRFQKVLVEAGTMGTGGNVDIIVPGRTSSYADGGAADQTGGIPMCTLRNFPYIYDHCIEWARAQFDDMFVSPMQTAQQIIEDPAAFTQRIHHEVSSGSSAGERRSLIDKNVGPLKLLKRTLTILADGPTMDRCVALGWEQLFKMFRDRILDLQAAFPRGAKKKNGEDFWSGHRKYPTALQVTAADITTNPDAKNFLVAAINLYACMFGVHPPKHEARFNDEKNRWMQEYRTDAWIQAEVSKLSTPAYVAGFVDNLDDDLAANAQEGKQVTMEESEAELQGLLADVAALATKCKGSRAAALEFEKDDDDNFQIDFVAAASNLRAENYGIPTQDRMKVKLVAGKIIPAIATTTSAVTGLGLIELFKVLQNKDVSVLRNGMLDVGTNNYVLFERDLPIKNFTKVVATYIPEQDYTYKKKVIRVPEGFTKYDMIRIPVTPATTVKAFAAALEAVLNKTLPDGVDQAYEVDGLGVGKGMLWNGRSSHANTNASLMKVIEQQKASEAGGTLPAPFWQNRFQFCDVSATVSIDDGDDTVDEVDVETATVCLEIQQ

[3] = molecular target: Sialic acid-binding Ig-like lectin 9 (Homo sapiens) (UniProt Q9Y336); experiment: Hs-Siglec9 ALPHAscreen SOP 20170721; details: 10 µM
Sialic acid-binding Ig-like lectin 9 (Homo sapiens), sequence (Q9Y336 whole entry): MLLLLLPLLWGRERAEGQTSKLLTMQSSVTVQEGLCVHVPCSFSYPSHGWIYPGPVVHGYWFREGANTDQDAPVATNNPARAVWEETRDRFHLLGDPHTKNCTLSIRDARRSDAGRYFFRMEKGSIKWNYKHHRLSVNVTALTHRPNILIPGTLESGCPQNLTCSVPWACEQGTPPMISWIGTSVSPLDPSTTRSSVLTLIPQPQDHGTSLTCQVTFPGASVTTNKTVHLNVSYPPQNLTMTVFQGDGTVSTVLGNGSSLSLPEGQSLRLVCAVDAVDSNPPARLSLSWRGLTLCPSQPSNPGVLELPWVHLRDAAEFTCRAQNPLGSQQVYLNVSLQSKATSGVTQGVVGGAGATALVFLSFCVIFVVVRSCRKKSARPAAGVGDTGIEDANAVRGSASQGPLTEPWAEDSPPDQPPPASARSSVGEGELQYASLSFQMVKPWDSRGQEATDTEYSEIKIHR

Trypanosoma cruzi = experiment: Trypanosoma cruzi phosphomannomutase and mannose-1-phosphate guanylyltransferase assay; format: functional; details: 10 µM
[4] = molecular target: T2, Arginase-2, mitochondrial (Homo sapiens) (UniProt P78540); experiment: in vitro enzyme assay to detect the production of urea directly proportional to the activity of Arginase II; format: functional; details: 33.3 µM; note: in the data most compounds retested in dose-response had high values
T2 sequence (whole entry): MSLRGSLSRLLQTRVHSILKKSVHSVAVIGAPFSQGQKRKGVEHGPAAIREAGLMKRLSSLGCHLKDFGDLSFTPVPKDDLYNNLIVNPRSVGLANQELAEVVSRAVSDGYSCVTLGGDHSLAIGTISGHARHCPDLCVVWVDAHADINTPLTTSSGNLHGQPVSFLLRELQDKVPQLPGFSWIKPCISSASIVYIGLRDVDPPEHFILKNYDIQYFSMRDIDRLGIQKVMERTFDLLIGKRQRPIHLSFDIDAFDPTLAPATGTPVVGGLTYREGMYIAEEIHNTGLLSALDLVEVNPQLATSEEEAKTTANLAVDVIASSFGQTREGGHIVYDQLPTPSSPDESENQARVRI

[5] = molecular target: T3, Proteasome subunit beta (Trypanosoma cruzi) (UniProt O96673); experiment: Trypanosoma cruzi proteasome chymotrypsin-like activity (TcProtChymo) assay.; note: in the data most compounds retested in dose-response had high values; format: functional; details: 9.37 µM
T3 sequence (whole entry): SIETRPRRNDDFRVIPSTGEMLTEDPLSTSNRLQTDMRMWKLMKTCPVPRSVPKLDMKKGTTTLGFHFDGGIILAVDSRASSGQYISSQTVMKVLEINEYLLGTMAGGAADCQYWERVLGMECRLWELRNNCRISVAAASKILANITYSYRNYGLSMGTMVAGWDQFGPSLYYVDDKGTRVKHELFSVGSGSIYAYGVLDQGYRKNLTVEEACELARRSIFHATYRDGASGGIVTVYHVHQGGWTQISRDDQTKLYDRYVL

Homo sapiens = species on record: Homo sapiens; experiment: To identify inhibition of the IFN signalling (Jak-Stat) pathway via expression of an eGFP reporter gene under the control of an IFN-stimulated response element (ISRE) containing MxA promoter.; format: functional; details: 30 µM
[6] = molecular target: T4, Tyrosyl-tRNA synthetase, putative (Trypanosoma cruzi (strain CL Brener)) (UniProt Q4DSP6); experiment: Trypanosoma cruzi tyrosyl tRNA synthetase (TcYRS) _High Tyrosine SOP; format: functional; details: 30 µM; note: in the data most compounds retested in dose-response had high values
T4 sequence (whole entry): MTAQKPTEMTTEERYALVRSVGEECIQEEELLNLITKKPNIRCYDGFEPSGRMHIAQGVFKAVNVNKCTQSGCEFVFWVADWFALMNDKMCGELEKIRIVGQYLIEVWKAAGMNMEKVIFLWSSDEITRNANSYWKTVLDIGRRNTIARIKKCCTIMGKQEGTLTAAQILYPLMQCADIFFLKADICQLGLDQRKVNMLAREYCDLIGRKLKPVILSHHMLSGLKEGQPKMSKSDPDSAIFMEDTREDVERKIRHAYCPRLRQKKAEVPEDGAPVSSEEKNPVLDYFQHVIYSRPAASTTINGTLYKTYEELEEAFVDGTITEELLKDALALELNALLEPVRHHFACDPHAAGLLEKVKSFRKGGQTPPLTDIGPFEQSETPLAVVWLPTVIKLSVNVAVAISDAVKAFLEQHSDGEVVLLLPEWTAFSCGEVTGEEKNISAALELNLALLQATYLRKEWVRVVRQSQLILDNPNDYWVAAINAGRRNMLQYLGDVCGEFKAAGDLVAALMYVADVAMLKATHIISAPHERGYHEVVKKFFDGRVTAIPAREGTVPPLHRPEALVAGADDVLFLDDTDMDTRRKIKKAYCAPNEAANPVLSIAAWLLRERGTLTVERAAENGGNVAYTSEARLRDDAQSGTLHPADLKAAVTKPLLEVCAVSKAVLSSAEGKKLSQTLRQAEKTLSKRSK

[7] = molecular target: T4, Tyrosyl-tRNA synthetase, putative (Trypanosoma cruzi (strain CL Brener)); experiment: Trypanosoma cruzi tyrosyl tRNA synthetase (TcYRS) SOP; format: functional; details: 30 µM
[8] = molecular target: Chromo domain-containing protein 1 (Saccharomyces cerevisiae (strain ATCC 204508 / S288c) (Baker's yeast)) (UniProt P32657); experiment: ScCHD-1 Enzyme Inhibition Assay; format: functional; details: 30 µM; note: in the data most compounds retested in dose-response had high values
Chromo domain-containing protein 1 (Saccharomyces cerevisiae (strain ATCC 204508 / S288c) (Baker's yeast)), sequence (P32657 whole entry, the tested form may be a part): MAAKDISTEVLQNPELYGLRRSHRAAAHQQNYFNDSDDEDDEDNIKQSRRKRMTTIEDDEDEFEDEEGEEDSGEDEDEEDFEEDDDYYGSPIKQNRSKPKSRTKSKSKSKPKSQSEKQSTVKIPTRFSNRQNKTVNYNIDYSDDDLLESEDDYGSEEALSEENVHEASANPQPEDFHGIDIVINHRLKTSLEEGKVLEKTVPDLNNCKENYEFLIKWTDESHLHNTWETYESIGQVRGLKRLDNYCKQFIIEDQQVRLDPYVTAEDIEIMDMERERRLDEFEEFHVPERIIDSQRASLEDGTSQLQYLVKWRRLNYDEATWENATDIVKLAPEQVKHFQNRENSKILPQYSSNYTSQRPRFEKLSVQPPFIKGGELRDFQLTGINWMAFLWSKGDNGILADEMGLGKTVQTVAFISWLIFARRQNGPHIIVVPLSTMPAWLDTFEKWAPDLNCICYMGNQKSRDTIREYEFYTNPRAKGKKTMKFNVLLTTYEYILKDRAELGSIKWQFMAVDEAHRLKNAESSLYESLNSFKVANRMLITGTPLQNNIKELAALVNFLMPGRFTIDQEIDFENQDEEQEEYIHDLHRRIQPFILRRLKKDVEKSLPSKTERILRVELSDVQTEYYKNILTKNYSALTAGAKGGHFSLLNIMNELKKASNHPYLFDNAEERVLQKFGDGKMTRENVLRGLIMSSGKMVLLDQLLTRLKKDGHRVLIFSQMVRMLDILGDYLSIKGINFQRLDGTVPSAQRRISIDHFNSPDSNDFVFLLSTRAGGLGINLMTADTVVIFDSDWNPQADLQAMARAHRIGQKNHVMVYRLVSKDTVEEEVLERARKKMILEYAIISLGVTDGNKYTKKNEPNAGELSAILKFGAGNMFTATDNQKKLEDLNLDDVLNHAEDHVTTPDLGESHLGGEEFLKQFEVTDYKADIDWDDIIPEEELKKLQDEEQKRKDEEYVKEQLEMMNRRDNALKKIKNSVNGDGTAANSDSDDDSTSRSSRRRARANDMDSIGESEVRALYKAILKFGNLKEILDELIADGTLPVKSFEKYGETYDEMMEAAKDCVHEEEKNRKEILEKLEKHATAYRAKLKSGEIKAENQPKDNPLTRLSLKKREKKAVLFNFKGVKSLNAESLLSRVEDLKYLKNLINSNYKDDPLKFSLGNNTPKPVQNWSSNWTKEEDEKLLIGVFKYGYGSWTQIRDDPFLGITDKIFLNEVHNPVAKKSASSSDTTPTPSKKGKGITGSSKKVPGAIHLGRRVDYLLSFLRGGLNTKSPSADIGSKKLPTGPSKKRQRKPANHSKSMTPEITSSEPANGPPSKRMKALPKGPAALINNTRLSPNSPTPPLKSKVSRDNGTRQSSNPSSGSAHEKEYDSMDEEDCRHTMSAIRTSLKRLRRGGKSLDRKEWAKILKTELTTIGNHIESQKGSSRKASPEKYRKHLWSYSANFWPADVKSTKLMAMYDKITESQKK

| SMILES | Percent Effect [1] | Percent Effect [2] | Percent Effect [3] | Percent Effect (Trypanosoma cruzi) | Percent Effect [4] | Percent Effect [5] | Percent Effect (Homo sapiens) | Percent Effect [6] | Percent Effect [7] | Percent Effect [8] |
| --- | --- | --- | --- | --- | --- | --- | --- | --- | --- | --- |
| COCCNC(=O)Nc1ccc(F)c(C(N)=O)c1 | 2.83% | 15.6% | -5.71% | -5.04% | 0.615% | 8.42% | 8.95% | 9.8% | 16.5% | -12.2% |
| COc1ncc(C2(O)CCN(Cc3ccccc3O)CC2)c(OC)n1 | -3.88% | 22.7% | 0.188% | 1.58% | -3.1% | 13.6% | -5.87% | 6.35% | 20% | -23.4% |
| COC[C@@H]1CC[C@H]2[C@H](CCN2S(=O)(=O)c2ccc(OC)cc2)O1 | -2.3% | -1.3% | 2.46% | -0.876% | -1.62% | 6.09% | -19.4% | -1.58% | 5.13% | 1.57% |
| O=C(NCc1cc(O)ncn1)C1CCOc2ccccc2C1 (stereo not given) | -6.27% | 5.41% | 6.22% | 1.26% | 5.94% | 14.4% | 15.2% | 6.92% | 12.2% | -2.81% |
| COCCC(=O)N1CCn2c(COCC3CC3)cnc2C1C (stereo not given) | -9.04% | 1.3% | 6.82% | -3.6% | -3.24% | 4.33% | -4.92% | 0.526% | 5.13% | -2.88% |
| CCc1ccc(O)c(C(=O)NC2CCN(S(=O)(=O)CC)CC2)c1 | -6.37% | 17.9% | -17.5% | 5.35% | -4.92% | 10.2% | 20.5% | 1.44% | 22.9% | -10.9% |
| Cc1nc(-c2ccc(C(=O)O)cc2)cc(C2CCN(C(C)C)C2)n1 (stereo not given) | -2.82% | 12% | -4.91% | -1.18% | 4.87% | 10.7% | 8.94% | 5.29% | 15% | -22.5% |
| Cc1cc2cc(C(=O)N3CC[C@H](O)[C@]4(CCCO4)C3)ccc2o1 | -4.25% | 17.3% | 3.44% | 2.17% | -3.1% | 8.37% | -3.08% | 6.35% | 12.5% | -20.9% |
| CC(C)N(Cc1nc2c(cnn2C)c(=O)[nH]1)c1ccccc1 | -2.48% | 10.3% | -5.08% | 5.54% | 4.1% | 1.96% | 7.17% | 5.26% | 18.1% | -3.23% |
| Cc1ccc(-c2nc(CN3CCc4c(ncn4C)C3)cs2)o1 | -4.38% | 2.56% | -16.5% | 11.9% | -6.56% | 24.3% | 2.62% | 11% | 18.1% | 37.3% |
| CNC(=O)c1cccnc1Oc1ccccc1 | -2.06% | 19.5% | 16.3% | 5.07% | 0% | 13.5% | 10% | 4.83% | 12.5% | -9.58% |
| CC(=O)N1C[C@@H](c2ccsc2)[C@@H]2CN(Cc3cccc(Cl)c3)CC[C@@H]21 | -3.63% | 9.33% | 5.9% | -1.97% | 7.08% | 6.9% | 56.9% | 9.52% | 20% | -24.3% |
| CC(C)n1ccnc1CN1CCCN(C(=O)c2cccnc2O)CC1 | -4.65% | 15.4% | -20.6% | 5.54% | 1.64% | 14.9% | -7.69% | 10.1% | 22.9% | -5.81% |
| O=C(c1ccc(F)cc1F)N1CC[C@H](O)[C@@H](N2CCOCC2)CC1 | -1.33% | 6.67% | 3.3% | -1.58% | 3.98% | 3.94% | 12.8% | 2.12% | 7.5% | -18.1% |
| Cc1cccnc1C(=O)N1CCCCC1c1[nH]ncc1S(C)(=O)=O (stereo not given) | -3.04% | 6.67% | 0.367% | -1.97% | 6.64% | 4.76% | 0.716% | 7.41% | 7.5% | -19.6% |
| CC(C)CNC(=O)c1ccc2nnc(C3CCN(S(C)(=O)=O)C3)n2c1 (stereo not given) | -3.3% | -3.9% | 1.06% | -1.27% | 0% | 3.44% | -2.55% | -0.526% | 2.56% | -1.85% |
| O=C(c1ccno1)N1CCC2(CC1)C(=O)N(CC1CC1)c1ccccc12 | -0.905% | -29.9% | -1.46% | -0.75% | 3.2% | 3% | 5.14% | 1.93% | 0% | -3.48% |
| COc1ccc(CN2CCN(C(C)=O)CC3(CC(=O)N(C)C3)C2)cc1 (stereo not given) | -0.72% | 14.3% | 1.28% | -0.375% | 2.28% | 6.44% | 4.32% | 12.6% | 20% | -6.64% |
| Cc1nn2cccnc2c1C(=O)N1CCCC(n2ccnc2)C1 (stereo not given) | 0.231% | 13.3% | -7.92% | -2.21% | 0% | 8.23% | 2.09% | 3.68% | 12.8% | -11.1% |
| Cc1ccc2oc(C(=O)N3CCc4nnc(N(C)C)cc4C3)cc2n1 | -3.69% | 10.7% | 5.58% | 3.21% | 0.887% | 12.8% | 4.8% | 4.74% | 5.13% | -10.7% |
| Cc1noc(C2CCN(C(=O)CCNc3ncccn3)CC2)n1 | -0.897% | 12.8% | -14% | 5.92% | 0% | 9.98% | 14.8% | 6.22% | 22.9% | -4.88% |
